This note sets out measurements from PubChem BioAssay.

The structures appear in SMILES notation. For part of these data: Entries with a potency or affinity are not part of this list. Active and inactive are the calls of the source. No rule for the calls is given here.

Plasmodium falciparum protein kinase 6 (PK6, PF3D7_1337100), sequence (Q8IDW1 1-305): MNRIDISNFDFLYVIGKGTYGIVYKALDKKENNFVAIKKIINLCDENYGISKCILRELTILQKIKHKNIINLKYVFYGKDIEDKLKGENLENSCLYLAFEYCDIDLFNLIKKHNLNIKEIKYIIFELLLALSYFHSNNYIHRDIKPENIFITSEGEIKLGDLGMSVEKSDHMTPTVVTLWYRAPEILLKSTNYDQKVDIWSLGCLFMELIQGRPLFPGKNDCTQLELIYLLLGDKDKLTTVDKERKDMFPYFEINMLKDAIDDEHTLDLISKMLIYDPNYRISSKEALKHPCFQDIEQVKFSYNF

The first assay addresses Plasmodium falciparum protein kinase 6 (PK6, PF3D7_1337100) (UniProt Q8IDW1). Briefly: PfPK6 kinase inhibitors, biochemical, TCAMS library (AID 1159586). Particulars: recombinant PfPK6, Kinase-Glo ATP depletion luminescence.
On to `COc1cccc(CNC[C@@H](O)[C@H](Cc2ccccc2)NC(=O)c2cc(C(C)C)cc(N3CCCC3=O)c2)c1`, for which the result was inactive.
For `COc1ccc2ncc(C#N)c(CCN3CCC(NCc4ccc5c(c4)OCCO5)CC3)c2c1`, the result was inactive.
For `CCC(CC)(Cc1ccccc1)NC(=O)[C@H](CC(C)C)Nc1ccc(C#N)c2ccccc12`, the result was inactive.
In the case of `O=S(=O)(Nc1cccc(CCN2CCCCC2CCN2CCCC2)c1)c1ccc(-c2ccccc2)cc1` (stereo not drawn), the outcome was inactive.
On to `COc1cccc2sc(N3CCN(C(=O)c4ccc([N+](=O)[O-])o4)CC3)nc12`, for which the result was inactive.
Consider `Cc1onc(-c2c(F)cccc2Cl)c1C(=O)Nc1ccccc1I`, for which the outcome was inactive.
Turning to `Cc1ccccc1C1CCN(C2CCC(NC(=O)c3ccc(-c4cccs4)s3)CC2)CC1` (stereo not drawn), the outcome was inactive.
`COc1ccccc1CCNc1nc(C)cc(NCCC(=O)Nc2ccccc2)n1`: the outcome was inactive.
The same measure, in the same setting: the entry for `O=C(Cn1c(CCc2cccc(F)c2F)cc(=O)c2ccccc21)N(CCN1CCCC1)Cc1ccc(-c2ccc(C(F)(F)F)cc2)cc1` is “inactive”; for `O=C(CCN1C(=O)c2ccccc2C1=O)N1CCN(CC=Cc2ccccc2)CC1` it is “inactive”; for `Cc1cccc(CN2CCCC3(CCN(Cc4ccccc4O)C3)C2)c1` (stereo not drawn) it is “inactive”.
As for `Nc1nc2c(c(=O)[nH]1)CN(S(=O)(=O)c1ccc(C(=O)N[C@@H](CCC(=O)O)C(=O)O)cc1)CC2`, the outcome was inactive.
In the case of `O=C(Nc1cccc(-c2nc3ccccc3[nH]2)c1)c1ccc(-c2cccc([N+](=O)[O-])c2)o1`, the outcome was inactive.
For `O=C(/C=C/c1ccc(Cl)c(Cl)c1)NCCCCCCN1CCN(C(=O)Nc2cccc(Cl)c2)CC1`, the outcome was inactive.
For `CC(Cc1ccc(CNC(=O)NCc2ccc(CC(C)NCCc3cccc(Cl)c3)cc2)cc1)NCCc1cccc(Cl)c1` (stereo not drawn), the outcome was inactive.
`CCCCCCN1CCC(NCc2cccc(C#N)c2)CC1`: the outcome was inactive.
Consider `O=C(Nc1cccc(CN2CCCN(Cc3cccc(O)c3)CC2)c1)c1ccc(-c2ccccc2)cc1`, for which the result was inactive.
In the case of `FC(F)(F)c1ccc2nc(-c3ccc(-c4cccc(CNCCc5cccnc5)c4)s3)[nH]c2c1`, the result was inactive.
As to `CCCCCCCNC(=O)NCC1CCCN(CCCCCNC(=O)/C=C/c2ccc(Cl)c(Cl)c2)C1` (stereo not drawn), the outcome was inactive.
As to `CC1CCc2c(C(=O)Nc3c(F)cc(F)cc3Br)csc2C1` (stereo not drawn), the result was inactive.
Regarding `CC(C)COc1ccc(Cl)cc1Cc1ccc(-c2nc3ccc(CCN(C)C)cc3[nH]2)o1`, the result was inactive.
For `CCOc1ccc(C2CCN(CCCCNC(=O)c3ccc(NC(=O)c4ccc(Cl)cc4)cc3)CC2)c(OCC)c1`, the outcome was inactive.
Consider `O=C(N[C@@H](CC1CCCCC1)C(=O)NC1CCCc2ccccc21)c1ccc(O)c(-c2ccc(Cl)c(Cl)c2)c1` (stereo partly drawn), for which the result was inactive.
On to `CCOC(=O)c1ccc(-c2cnoc2-c2cc(CC)c(OC)cc2O)o1`, for which the result was inactive.
For the molecule `Cc1ccc2cc(NC(=O)c3cccc(C(=O)Nc4ccc5nc(C)ccc5c4)n3)ccc2n1`, the result was inactive.
Take `CC1CC(NCCCNc2cc(=O)c3ccccc3[nH]2)c2c(Cl)c(Cl)cc(Cl)c21` (stereo not drawn): the result was inactive.
For the molecule `N#Cc1ccc2c(c1)CCN(CCCn1c(-c3ccc4ccccc4c3)nc3ccncc31)CC2`, the outcome was inactive.
Still for that read-out and setting: under `O=C(Nc1ccc2nc3n(c(=O)c2c1)CCCCC3)C(=O)N1CCN(c2ccc(F)cc2)CC1` stands “inactive”.
For `COc1ccc2nccc(N3CCN(CCNCc4ccc5c(n4)NC(=O)CS5)CC3)c2n1`, the result was inactive.
Same read-out and setting: under `COc1ccc(NC(=O)Nc2ccc(-c3ccncc3)c(C(F)(F)F)c2)cc1N1CCN(C)CC1` stands “inactive”; under `O=S(=O)(NCCN1CCCC1)c1cccc(-c2ccc(CNCc3ccc(F)cc3)cc2)c1`, “inactive”.
`O=C(NC1CC1)c1ccc(N2CCOc3ccc(Cl)cc32)s1`: the outcome was inactive.
For `CCOc1cc(Cc2cnc(N)nc2N)cc(OCC)c1OCCCCC(=O)OC`, the result was inactive.
Same read-out and setting: under `Clc1ccc(-c2ccc(C=NNc3nc(Nc4ccccc4)nc(Nc4ccccc4)n3)o2)cc1Cl` stands “inactive”; under `CCOC(=O)CNC(=O)N(CCN(Cc1ccccc1)C(=O)NCC(=O)OCC)Cc1ccccc1`, “inactive”; under `CCN(CC)CCN(Cc1ccc(-c2ccc(C(F)(F)F)s2)cc1)C(=O)Cn1c(CCc2cccc(F)c2F)nc(=O)c2ccccc21`, “inactive”.
Regarding `O=C(Nc1cccc(-c2ccc(CN3CCNCC3)cc2)c1)c1cccc(Cl)c1`, the outcome was inactive.
`Cc1cccc(Cn2c(Cc3ccccc3)nnc2Sc2ccc([N+](=O)[O-])c(C#N)c2)c1`: the outcome was inactive.
With `COc1cc(-c2ccc(-c3cnc(N)nc3OC)[nH]2)cc(OC)c1OC`, the result was inactive.

The target of a further assay is Protein kinase 7 (PK7), Plasmodium falciparum 3D7 (PF3D7_0213400) (UniProt Q7YTF7). Briefly: inhibition of Plasmodium PK7 catalytic activity – biochemical, TCAMS antimalarial set, Kinase-Glo luminescence (AID 1159587). Conditions: recombinant PfPK7, Kinase-Glo ATP depletion luminescence.
Protein kinase 7 (PK7), Plasmodium falciparum 3D7 (PF3D7_0213400), sequence (Q7YTF7 1-343): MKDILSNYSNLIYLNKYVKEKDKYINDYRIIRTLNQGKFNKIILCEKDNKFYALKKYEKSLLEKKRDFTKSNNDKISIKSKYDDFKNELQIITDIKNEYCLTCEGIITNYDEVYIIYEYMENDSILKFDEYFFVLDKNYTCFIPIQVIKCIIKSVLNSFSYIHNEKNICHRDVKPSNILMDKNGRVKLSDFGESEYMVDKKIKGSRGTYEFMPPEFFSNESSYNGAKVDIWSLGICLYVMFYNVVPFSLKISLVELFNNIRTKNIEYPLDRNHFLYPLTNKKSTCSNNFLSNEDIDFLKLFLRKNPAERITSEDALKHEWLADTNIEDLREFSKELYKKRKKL
Consider `COc1cccc(CNC[C@@H](O)[C@H](Cc2ccccc2)NC(=O)c2cc(C(C)C)cc(N3CCCC3=O)c2)c1`, for which the outcome was inactive.
Consider `COc1ccc2ncc(C#N)c(CCN3CCC(NCc4ccc5c(c4)OCCO5)CC3)c2c1`, for which the result was inactive.
Take `CCC(CC)(Cc1ccccc1)NC(=O)[C@H](CC(C)C)Nc1ccc(C#N)c2ccccc12`: the result was inactive.
On to `O=S(=O)(Nc1cccc(CCN2CCCCC2CCN2CCCC2)c1)c1ccc(-c2ccccc2)cc1` (stereo not drawn), for which the outcome was inactive.
For the molecule `COc1cccc2sc(N3CCN(C(=O)c4ccc([N+](=O)[O-])o4)CC3)nc12`, the outcome was inactive.
`Cc1onc(-c2c(F)cccc2Cl)c1C(=O)Nc1ccccc1I`: the result was inactive.
`Cc1ccccc1C1CCN(C2CCC(NC(=O)c3ccc(-c4cccs4)s3)CC2)CC1` (stereo not drawn): the outcome was inactive.
`COc1ccccc1CCNc1nc(C)cc(NCCC(=O)Nc2ccccc2)n1`: the outcome was inactive.
On to `O=C(Cn1c(CCc2cccc(F)c2F)cc(=O)c2ccccc21)N(CCN1CCCC1)Cc1ccc(-c2ccc(C(F)(F)F)cc2)cc1`, for which the outcome was inactive.
Regarding `O=C(CCN1C(=O)c2ccccc2C1=O)N1CCN(CC=Cc2ccccc2)CC1`, the outcome was inactive.
As to `Cc1cccc(CN2CCCC3(CCN(Cc4ccccc4O)C3)C2)c1` (stereo not drawn), the result was inactive.
For `Nc1nc2c(c(=O)[nH]1)CN(S(=O)(=O)c1ccc(C(=O)N[C@@H](CCC(=O)O)C(=O)O)cc1)CC2`, the outcome was inactive.
Turning to `O=C(Nc1cccc(-c2nc3ccccc3[nH]2)c1)c1ccc(-c2cccc([N+](=O)[O-])c2)o1`, the outcome was inactive.
Take `O=C(/C=C/c1ccc(Cl)c(Cl)c1)NCCCCCCN1CCN(C(=O)Nc2cccc(Cl)c2)CC1`: the result was inactive.
With `CC(Cc1ccc(CNC(=O)NCc2ccc(CC(C)NCCc3cccc(Cl)c3)cc2)cc1)NCCc1cccc(Cl)c1` (stereo not drawn), the outcome was inactive.
On the same count and under the same terms, the entry for `CCCCCCN1CCC(NCc2cccc(C#N)c2)CC1` is “inactive”.
`O=C(Nc1cccc(CN2CCCN(Cc3cccc(O)c3)CC2)c1)c1ccc(-c2ccccc2)cc1`: the result was inactive.
`FC(F)(F)c1ccc2nc(-c3ccc(-c4cccc(CNCCc5cccnc5)c4)s3)[nH]c2c1`: the outcome was inactive.
Consider `CCCCCCCNC(=O)NCC1CCCN(CCCCCNC(=O)/C=C/c2ccc(Cl)c(Cl)c2)C1` (stereo not drawn), for which the outcome was inactive.
Still for that read-out and setting: under `CC1CCc2c(C(=O)Nc3c(F)cc(F)cc3Br)csc2C1` (stereo not drawn) stands “inactive”; under `CC(C)COc1ccc(Cl)cc1Cc1ccc(-c2nc3ccc(CCN(C)C)cc3[nH]2)o1`, “inactive”; under `CCOc1ccc(C2CCN(CCCCNC(=O)c3ccc(NC(=O)c4ccc(Cl)cc4)cc3)CC2)c(OCC)c1`, “inactive”.
The same measure, in the same setting: under `O=C(N[C@@H](CC1CCCCC1)C(=O)NC1CCCc2ccccc21)c1ccc(O)c(-c2ccc(Cl)c(Cl)c2)c1` (stereo partly drawn) stands “inactive”.
On to `CCOC(=O)c1ccc(-c2cnoc2-c2cc(CC)c(OC)cc2O)o1`, for which the outcome was inactive.
With `Cc1ccc2cc(NC(=O)c3cccc(C(=O)Nc4ccc5nc(C)ccc5c4)n3)ccc2n1`, the result was inactive.
Regarding `CC1CC(NCCCNc2cc(=O)c3ccccc3[nH]2)c2c(Cl)c(Cl)cc(Cl)c21` (stereo not drawn), the outcome was inactive.
On the same count and under the same terms, under `N#Cc1ccc2c(c1)CCN(CCCn1c(-c3ccc4ccccc4c3)nc3ccncc31)CC2` stands “inactive”.
`O=C(Nc1ccc2nc3n(c(=O)c2c1)CCCCC3)C(=O)N1CCN(c2ccc(F)cc2)CC1`: the outcome was inactive.
The same measure, in the same setting: the entry for `COc1ccc2nccc(N3CCN(CCNCc4ccc5c(n4)NC(=O)CS5)CC3)c2n1` is “inactive”; for `COc1ccc(NC(=O)Nc2ccc(-c3ccncc3)c(C(F)(F)F)c2)cc1N1CCN(C)CC1` it is “inactive”; for `O=S(=O)(NCCN1CCCC1)c1cccc(-c2ccc(CNCc3ccc(F)cc3)cc2)c1` it is “inactive”.
With `O=C(NC1CC1)c1ccc(N2CCOc3ccc(Cl)cc32)s1`, the result was inactive.
With `CCOc1cc(Cc2cnc(N)nc2N)cc(OCC)c1OCCCCC(=O)OC`, the result was inactive.
On to `Clc1ccc(-c2ccc(C=NNc3nc(Nc4ccccc4)nc(Nc4ccccc4)n3)o2)cc1Cl`, for which the result was inactive.
Turning to `CCOC(=O)CNC(=O)N(CCN(Cc1ccccc1)C(=O)NCC(=O)OCC)Cc1ccccc1`, the outcome was inactive.
Consider `CCN(CC)CCN(Cc1ccc(-c2ccc(C(F)(F)F)s2)cc1)C(=O)Cn1c(CCc2cccc(F)c2F)nc(=O)c2ccccc21`, for which the result was inactive.
Turning to `O=C(Nc1cccc(-c2ccc(CN3CCNCC3)cc2)c1)c1cccc(Cl)c1`, the outcome was inactive.
The same measure, in the same setting: under `Cc1cccc(Cn2c(Cc3ccccc3)nnc2Sc2ccc([N+](=O)[O-])c(C#N)c2)c1` stands “inactive”.
On the same count and under the same terms, under `COc1cc(-c2ccc(-c3cnc(N)nc3OC)[nH]2)cc(OC)c1OC` stands “inactive”.
